For 35 molecules, growth results are on record in PubChem BioAssay (NCI).

Structures are written as SMILES. The panel holds about 83,000 compounds, 20% with a hit somewhere; the sample as a whole holds those more often.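 Activity criterion: percent growth below 10, measured after cells in 96-well plates were exposed to a single compound concentration for 48 hours.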 A number with no mark means an inactive call. Active and inactive are the calls of the source.

Experiment in all cases: NCI-60 one-dose screen, 48 h (100 = growth as untreated, 0 = no growth, -100 = all killed)
What all share (settings): 10 µM

In assay [1] the test system is T-47D breast.
For assay [2], the system named is BT-549 breast.
Assay [3] concerns MDA-MB-435 melanoma.
For assay [4], the system named is MCF7 breast.
Assay [5] deals with HCT-116 colon.
Assay [6] relates to HCC-2998 colon.
Assay [7] concerns KM12 colon.
Assay [8] has as its system SW-620 colon.

With `N#Cc1ccc(C(=O)CSc2nccc(Nc3ccc(C(=O)O)cc3)n2)cc1`, the growth in assay [1] was 110%; in assay [2], 103%; in assay [3], 104%; in assay [4], 91.3%; in assay [5] it was 108%; in assay [6] it was 100%. In addition, the growth in assay [7] is 105%.

For `O=C(Nc1ccc(OS(=O)(=O)c2ccccc2)cc1)C1CCCCC1`, the growth in assay [1] is 85.4%; in assay [2], 84%; in assay [3], 100%; in assay [4] it was 97%; in assay [5], 72.1%; in assay [6], 92.4%. The growth in assay [7] was 88.5%.

Turning to `C=CCn1c(SCC(=O)Nc2ccc(C(=O)/C=C/c3cc(OC)c(OC)c(OC)c3)cc2)nnc1-c1cc(-c2ccc(Cl)cc2)nc2ccccc12`, the growth in assay [1] was 78.4%; in assay [2], 75%; in assay [3] it was 92.9%; in assay [4] it was 38.6%; in assay [5], 50%; in assay [6] it was 103%. For the same molecule, in assay [7], the growth was 85.8%.

As for `CCOC(=O)N/N=C/c1ccc(OC)c(OC)c1`, the growth in assay [1] is 105%; in assay [2], 106%; in assay [3] it was 106%; in assay [8], 109%; in assay [5], 102%; in assay [6], 114%. Moreover, the growth in assay [7] was 117%.

On to `CCn1c(SCCc2ccccc2)nnc1-c1nn(-c2ccc(Cl)cc2Cl)c(-c2ccc(Cl)cc2)c1C`, for which the growth in assay [1] was 42.2%; in assay [2] it was 93.4%; in assay [3], 83.2%; in assay [8], 83.3%; in assay [5], 39.1%; in assay [6], 110%. Moreover, the growth in assay [7] is 69.5%.

In the case of `NC1=NC(c2ccccc2)C2=C(N1)/C(=C/c1ccccc1)CCC2` (stereo not drawn), the growth in assay [1] was 93.1%; in assay [2], 112%; in assay [3] it was 36.8%; in assay [4] it was 38.6%; in assay [5] it was -53.1% (active); in assay [6], 48.5%. For the same molecule, the growth in assay [7] is 47%.

Consider `CCOC(=O)C(C)(c1ccccc1)c1ccccc1`, for which the growth in assay [1] is 99.1%; in assay [3] it was 106%; in assay [8] it was 105%; in assay [4], 99.6%; in assay [5], 102%; in assay [6], 109%. For the same molecule, in assay [7], the growth is 96.4%.

As to `COc1cccc(CNc2cccc3cn[nH]c23)c1O`, the growth in assay [1] is 89.1%; in assay [2], 104%; in assay [8], 99.1%; in assay [5], 102%; in assay [6] it was 107%; in assay [7] it was 99%.

Take `Cc1ccc(S(=O)(=O)N(C)CCCCCC(=O)O)cc1`: the growth in assay [1] was 95.7%; in assay [3] it was 105%; in assay [8], 109%; in assay [4] it was 89.5%; in assay [5] it was 100%; in assay [6], 105%. In addition, the growth in assay [7] was 95.3%.

Consider `CC(C)(C)c1ccc(S(=O)(=O)N[C@H]2CC[C@H]3[C@@H]4CCc5cc(O)c([N+](=O)[O-])cc5[C@H]4CC[C@]23C)cc1`, for which the growth in assay [1] is 46.6%; in assay [2] it was 67.7%; in assay [3], 80.3%; in assay [4], 54.1%; in assay [5] it was 32.6%; in assay [6], 92.5%. The growth in assay [7] was 77.1%.

Take `N=C1S/C(=C/c2ccc(-c3ccc4c(c3)C(=O)NC4=O)o2)C(=O)N1c1ccc(Br)cc1`: the growth in assay [1] is 19.9%; in assay [2], 60.3%; in assay [3] it was 39.1%; in assay [4], 3.39% (active); in assay [5] it was 31.8%; in assay [6], 89%. Also, the growth in assay [7] was 46.4%.

Turning to `CC(C)(C)c1nn(-c2ccccc2)c2c1CC1(CN2Cc2ccc(Cl)cc2)C(=O)c2ccccc2C1=O`, the growth in assay [1] was 75.5%; in assay [2], 81.4%; in assay [8], 85.6%; in assay [4] it was 82.4%; in assay [5] it was 52.6%; in assay [6], 91.4%. The growth in assay [7] was 89.6%.

For the molecule `Cc1cccc(N=Cc2ccccc2O)c1C`, the growth is 106% in assay [1]; 90% in assay [2]; 102% in assay [3]; 106% in assay [5]; 104% in assay [6]; 114% in assay [7].

Take `CCCc1cn(CC(=O)Nc2nc3ccccc3s2)nn1`: the growth is 102% in assay [1]; 103% in assay [2]; 105% in assay [3]; 100% in assay [4]; 101% in assay [5]; 116% in assay [6]. In assay [7], the growth is 109%.

As for `CC(CN(C)C)Oc1ccc(OC(C)CN(C)C)c2c1C(=O)c1ccccc1C2=O` (stereo not drawn), the growth in assay [1] was 77.7%; in assay [3], 46.1%; in assay [8] it was 27.9%; in assay [4], 16.1%; in assay [5] it was 14.2%; in assay [6] it was 57.4%. Further, the growth in assay [7] was 51.1%.

For `CN(C)CCCOc1ccccc1NC1=C(Cl)C(=O)C(Nc2ccccc2OCCCN(C)C)=C(Cl)C1=O`, the growth in assay [1] was -37% (active); in assay [3], -76.2% (active); in assay [8], -46.8% (active); in assay [4], -52.7% (active); in assay [5] it was -82.5% (active); in assay [6] it was -87% (active). In assay [7], the growth is -34.2% (active).

Take `CN(C)CCCOc1ccc(OCCCN(C)C)c2c1C(=O)c1ccccc1C2=O`: the growth is -5.61% (active) in assay [1]; 3.12% (active) in assay [3]; 3.12% (active) in assay [8]; 8.41% (active) in assay [4]; 8.36% (active) in assay [5]; 16.7% in assay [6]. Further, the growth in assay [7] is 6.87% (active).

With `COc1ccc(/C(C#N)=C/c2cccc(OC)c2OC)cc1`, the growth in assay [1] was 80.7%; in assay [3], 9.46% (active); in assay [8], 65.2%; in assay [4], 66%; in assay [5], 89.7%; in assay [6] it was 78.4%. Further, in assay [7], the growth is 56.7%.

For `CCOC(=O)c1sc2ncnc(Nc3ccc4c(cnn4C(=O)Nc4ccccc4)c3)c2c1C`, the growth in assay [1] is 51.5%; in assay [2], 48.9%; in assay [3], 54.2%; in assay [4], 55.8%; in assay [5], 34.4%; in assay [6], 98.4%. Moreover, in assay [7], the growth was 65.5%.

For `CCOS(=O)(=O)c1c(C(C)C)cc(C(C)C)cc1C(C)C`, the growth in assay [1] was 115%; in assay [3], 99.1%; in assay [8] it was 98.3%; in assay [4], 91.4%; in assay [5], 104%; in assay [6], 99.1%. For the same molecule, the growth in assay [7] is 104%.

In the case of `COc1cc(C)ccc1Oc1nc(Nc2ccc(N3CCOCC3)cc2)ncc1NC(=O)Nc1cc(C(F)(F)F)cc(C(F)(F)F)c1`, the growth was 81.9% in assay [1]; 81.5% in assay [3]; 82.6% in assay [8]; 69.3% in assay [4]; 22.6% in assay [5]; 101% in assay [6]. The growth in assay [7] was 63.5%.

Consider `O=c1oc2c(cc1-c1ccc(F)cc1)C(O)Oc1ccccc1-2` (stereo not drawn), for which the growth was 87.4% in assay [1]; 87.6% in assay [2]; 3.53% (active) in assay [3]; 55.2% in assay [4]; 48.6% in assay [6]; 45.3% in assay [7].

Take `CC(=O)Nc1ccc(S(=O)(=O)N/N=C(\C)c2ccc(C)cc2C)cc1`: the growth in assay [1] was 106%; in assay [2], 111%; in assay [8], 101%; in assay [4], 88.2%; in assay [5], 102%; in assay [6], 101%. The growth in assay [7] is 110%.

For the molecule `Cc1nn(-c2ccccc2)c2nc(Cl)c(C=O)c(-c3ccccc3)c12`, the growth in assay [1] was 83.5%; in assay [2], 86%; in assay [8], 72.1%; in assay [4], 90.6%; in assay [5] it was 4.57% (active); in assay [6] it was 77.5%. Also, in assay [7], the growth was 78.3%.

Take `COc1ccc(N(C)c2ncnc3occ(C)c23)cc1`: the growth in assay [1] was 67.1%; in assay [3], 7.12% (active); in assay [8], 33.9%; in assay [4] it was 9.66% (active); in assay [5], -11.9% (active); in assay [6], 7.26% (active). In assay [7], the growth is -33.2% (active).

For the molecule `CN(C)CCOc1cccc(NC2=C(Cl)C(=O)C(Nc3cccc(OCCN(C)C)c3)=C(Cl)C2=O)c1`, the growth in assay [1] was -42.1% (active); in assay [3] it was -68.6% (active); in assay [8] it was -54.9% (active); in assay [4] it was -40.8% (active); in assay [5], -89.4% (active); in assay [6], 11.6%. In assay [7], the growth was 34.4%.

For `O=C1c2ccccc2C(=O)c2c1ccc(C(Br)Br)c2[N+](=O)[O-]`, the growth in assay [1] is -36.2% (active); in assay [3], 81.5%; in assay [8], -23.6% (active); in assay [4], -40% (active); in assay [5], -63.9% (active); in assay [6], 82%. Besides, the growth in assay [7] was 49.9%.

With `NS(=O)(=O)Oc1ccc(-c2ccc3sccc3c2)cc1`, the growth is 105% in assay [1]; 104% in assay [3]; 99.9% in assay [8]; 120% in assay [4]; 95.3% in assay [5]; 99.2% in assay [6]. In addition, the growth in assay [7] is 101%.

Regarding `Cc1cc(Cl)ccc1Nc1nc(C(F)(F)F)ccc1C(=O)N/N=C/c1c(Cl)cccc1Cl`, the growth is -13.3% (active) in assay [1]; 10.5% in assay [3]; 6.12% (active) in assay [8]; 7.7% (active) in assay [4]; 1.5% (active) in assay [5]; 19.5% in assay [6].

Regarding `CSc1nc(S(C)(=O)=O)nc2[nH]c(=O)[nH]c12`, the growth is 112% in assay [1]; 102% in assay [2]; 111% in assay [8]; 109% in assay [4]; 99.1% in assay [5]; 118% in assay [7].

For `C#CC(C)(O)[C@@H]1C[C@H](CC(=O)O)C1(C)C` (stereo partly drawn), the growth in assay [1] was 120%; in assay [2], 104%; in assay [8], 109%; in assay [4], 94%; in assay [5], 106%; in assay [7], 108%.

Turning to `O=C(CSc1nccc(Nc2cccc3ccccc23)n1)c1ccc(Cl)cc1`, the growth in assay [1] is 76.1%; in assay [3], 101%; in assay [8], 92.7%; in assay [4], 99.5%; in assay [5] it was 67.5%; in assay [6] it was 101%. In assay [7], the growth was 94.7%.

On to `CN(C)CCCOc1ccc(NC2=C(Cl)C(=O)C(Nc3ccc(OCCCN(C)C)cc3)=C(Cl)C2=O)cc1`, for which the growth in assay [1] is -39.3% (active); in assay [3] it was -89% (active); in assay [8] it was -58.4% (active); in assay [4] it was -49.4% (active); in assay [5], -86.9% (active); in assay [6] it was -90.6% (active). Also, the growth in assay [7] was -63% (active).

Consider `COc1ccc(/C(C#N)=C/c2ccccc2OC)cc1`, for which the growth in assay [1] was 26%; in assay [2] it was 37.1%; in assay [3], -19.4% (active); in assay [4], 14.8%; in assay [5] it was 18.1%; in assay [6] it was 50.2%. In assay [7], the growth was 32.2%.

Regarding `COc1cc(-c2ccc(N=Nc3ccc4c(S(=O)(=O)O)ccc(N)c4c3O)c(OC)c2)ccc1N=Nc1ccc2c(S(=O)(=O)O)ccc(N)c2c1O`, the growth in assay [1] is 105%; in assay [2], 117%; in assay [4] it was 95.6%; in assay [5], 114%; in assay [6] it was 114%; in assay [7] it was 114%.
